PRMT1 FP inh: inhibitors of human PRMT1 | recombinant PRMT1, activity-based probe fluorescence polarization | actives 1.3% (n = 370,000) | inhibition, % at 2.79 µM | AID 652257 | Q99873;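 active means inhibition above about 21% made by adding two undisclosed values, limit read from the data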
LEDGF integ inh: blocks HIV-1 LEDGF/p75-dependent DNA integration; TR-FRET IN-LEDGF/p75 DNA integration, Eu/Cy5; inhibition, % at 3.7 µM; actives 0.64% (n = 370,000);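 active means inhibition above the screen-wide mean plus 3 SD, cut at about 13% in these data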;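 further: signal is the Cy5 over europium emission ratio at 671 and 618 nm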
MBD2 inh: MBD2-methylated oligo binding inhibition; inhibition, % at 4.4 µM; Q9UBB5; TR-FRET, MBD2 binding to methylated oligonucleotide; actives 0.31% (n = 370,000); in the data active means inhibition above about 13%
Target sequence (Q9UBB5 whole entry, looked up): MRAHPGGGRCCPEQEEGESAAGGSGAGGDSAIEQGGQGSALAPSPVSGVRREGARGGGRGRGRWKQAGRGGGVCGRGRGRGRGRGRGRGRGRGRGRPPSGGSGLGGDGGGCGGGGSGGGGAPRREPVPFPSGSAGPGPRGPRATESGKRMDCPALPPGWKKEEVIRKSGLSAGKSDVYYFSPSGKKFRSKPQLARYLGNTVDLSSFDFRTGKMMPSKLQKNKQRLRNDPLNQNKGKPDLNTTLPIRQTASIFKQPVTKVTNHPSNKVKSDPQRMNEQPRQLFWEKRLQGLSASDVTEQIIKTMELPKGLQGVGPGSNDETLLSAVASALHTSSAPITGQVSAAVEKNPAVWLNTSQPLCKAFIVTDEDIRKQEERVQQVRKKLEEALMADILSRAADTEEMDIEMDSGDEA
rCAG RNA binder: binds r(CAG) RNA repeats; r(CAG) RNA repeat, TO-PRO-1 dye displacement fluorescence; inhibition, % at 3 µM; actives 1.3% (n = 370,000);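 active means inhibition above the plate cutoff, the mean of all test compounds on that plate plus 3 SD, cut at about 35% in these data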;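 further: higher means more dye released from RNA so lower well fluorescence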
ABHD5-PLIN5 inh: ABHD5-PLIN5 protein interaction inhibition; Q00G26+Q8WTS1; inhibition, % at 4 µM; AID 602281; Split G. princeps luciferase complementation, luminescence, 4 h; actives 0.78% (n = 360,000);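 active means inhibition above the mean inhibition across every tested compound plus 3 SD, cut at about 22% in these data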
UHRF1 binding: human UHRF1 methylated DNA binding inhibitors; UHRF1 binding to methylated oligo, TR-FRET; inhibition, % at 4.4 µM; actives 0.75% (n = 370,000); AID 687016; in the data active means inhibition above about 21%;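 further: UHRF1 SRA domain binding a hemimethylated CpG hairpin DNA probe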
IN multimer up: HIV-1 integrase multimerization activation, counter-screen; TR-FRET HIV-1 integrase multimerization, biochemical; shares compounds with LEDGF integ inh; AID 1053131; actives 17% (n = 2,000); activation, % at 7.7 µM; in the data active means activation above about 8.9%
TRFRET interf: counter-screen for LEDGF/p75 integration inhibitors: TR-FRET optical interference; 2,000 tested, under 10 active; shares compounds with LEDGF integ inh; inhibition, % at 7.7 µM; TR-FRET optical interference counterscreen, HIV-1 IN multimerization;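 active means inhibition above the mean over all tested compounds plus 3 SD, which no compound reached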
IN-LEDGF confirm: LEDGF/p75-dependent HIV-1 integration inhibition, confirmation. TR-FRET LEDGF/p75-dependent HIV-1 integration, biochemical. shares compounds with LEDGF integ inh. inhibition, % at 3.7 µM. actives 36% (n = 2,000). AID 1053136; in the data active means inhibition above about 14%
Large screens that a line does not name were inactive (follow-up assays come after a bar, where shown). Rows were chosen to be rich in hits. Some 4.1% of all compounds tested hit in one or more screens of this group.

Cc1ccc(NC(=O)CCc2nnc3ccc(NCc4ccco4)nn23)cc1F	none
O=C1CCC[C@H]2C[C@H](NCc3ccccc3Cl)CC[C@]23CCCN13	none (no result: rCAG RNA binder, ABHD5-PLIN5 inh)
CC1(C)N([O-])C(c2ccccc2)=C[N+](=O)C1(C)C	none
Oc1ccc(/C=N/Nc2ncnc3c2ncn3Cc2ccccc2)cc1O	LEDGF integ inh 18 | IN multimer up 57 | TRFRET interf inactive | IN-LEDGF confirm 66
CC1(C)CC(=O)C2=C(C1)Oc1ncn(CCCn3ccnc3)c(=N)c1C2c1ccccc1 (configuration not stated)	LEDGF integ inh 88 | IN multimer up inactive | TRFRET interf inactive | IN-LEDGF confirm inactive
COc1ccc(-c2nc3ccccc3c(=O)n2NC(=O)Cc2ccccc2)cc1	LEDGF integ inh 52 | IN multimer up inactive | TRFRET interf inactive | IN-LEDGF confirm inactive
COc1cccc(-c2cc(=O)[nH][nH]2)c1	LEDGF integ inh 21 | IN multimer up inactive | TRFRET interf inactive | IN-LEDGF confirm inactive
Cc1cccc(CSC(=N)N)c1	none
CN1C2=N[C@@H](c3ccc4c(c3)OCO4)CC(=O)N2/C(=C\c2ccccc2)[C@@H]1c1ccccc1	none (no result: rCAG RNA binder, ABHD5-PLIN5 inh)
CC(C)CN=Cc1c(O)c([N+](=O)[O-])cc2oc3c(c12)CCCC3	LEDGF integ inh 49 | IN multimer up inactive | TRFRET interf inactive | IN-LEDGF confirm 66
CN(C)c1ccc(N=C/C=C2\N(C)c3ccccc3C2(C)C)cc1	PRMT1 FP inh 23.5, LEDGF integ inh 14.7 | IN multimer up inactive | TRFRET interf inactive | IN-LEDGF confirm inactive
C=CCCC[C@H]1OC(=O)[C@H](C)NC(=O)[C@H](C(C)C)NC(=O)[C@@H]2CCCN2C(=O)[C@H](Cc2ccccc2)OC(=O)[C@@H](C(C)C)N(C)C(=O)[C@H](C(C)C)NC(=O)C1(C)C	LEDGF integ inh 16.2 (no result: ABHD5-PLIN5 inh) | IN multimer up inactive | TRFRET interf inactive | IN-LEDGF confirm inactive
COC(=O)c1sc(N)c(C(=O)OC)c1COC(=O)[C@@H](NS(=O)(=O)c1cccc(Cl)c1)C(C)C	LEDGF integ inh 21.3 | IN multimer up inactive | TRFRET interf inactive | IN-LEDGF confirm inactive
CC(=O)N1CCCN(S(=O)(=O)c2ccc3c(c2)c(=O)n(C)c(=O)n3C)CC1	none (no result: ABHD5-PLIN5 inh)
CN(C)CCCN(C(=O)c1ccc(S(=O)(=O)N2CCc3ccccc3C2)cc1)c1nc2ccc(F)cc2s1	none
O=C1c2ccccc2C(=O)c2c(Nc3ccc(CCO)cc3)ccc(O)c21	LEDGF integ inh 15 | IN multimer up 14 | TRFRET interf inactive | IN-LEDGF confirm inactive
CC(C)(C)OC(=O)N1CCC(N[C@@H](Cc2ccccc2)C(=O)NCC(c2ccccc2)c2ccccc2)(C(=O)NC2CCCCC2)CC1	none (no result: rCAG RNA binder, ABHD5-PLIN5 inh)
Cc1cc(-c2csc(NC(=O)c3ccc(=O)[nH]c3)n2)c(C)n1Cc1ccccc1	LEDGF integ inh 17 | IN multimer up inactive | TRFRET interf inactive | IN-LEDGF confirm 26
COc1cc(N)c2ncccc2c1SC	LEDGF integ inh 16 | IN multimer up inactive | TRFRET interf inactive | IN-LEDGF confirm 14
CN(C)CC(=O)N[C@@H]1C=C[C@@H](CC(=O)NCCN2CCCCC2)O[C@@H]1CO	LEDGF integ inh 27.9 | IN multimer up inactive | TRFRET interf inactive | IN-LEDGF confirm inactive
C[n+]1c(-c2ccccc2)cc2c(=Cc3ccccc3)c3ccccc3n21	LEDGF integ inh 28 | IN multimer up inactive | TRFRET interf inactive | IN-LEDGF confirm 45
COc1ccc(C(=O)/C=C2\Sc3ccccc3N2C)cc1	none
CN1CCN(CCCNC(=S)Nc2ccc(F)c(Cl)c2)CC1	none
COC(=O)C1CN(Cc2ccccc2)CCS(=O)(=O)N1Cc1cn(Cc2ccccc2Br)nn1 (configuration not stated)	none (no result: ABHD5-PLIN5 inh)
O=C(Cc1nnc(NC(=O)Nc2ccccc2)s1)Nc1ccccc1	none
Cc1ccc(S(=O)(=O)N2[C@H](CC(=O)c3cccc4ccccc34)OC[C@@H]2C)cc1	LEDGF integ inh 13.7 | IN multimer up inactive | TRFRET interf inactive | IN-LEDGF confirm inactive
CN1CCCCC(NC(=O)c2cccc(C(F)(F)F)c2)C1=O (configuration not stated)	none (no result: ABHD5-PLIN5 inh)
CC(O)c1cccc(NC(=O)Nc2cccc(NC(=O)Nc3cccc(C(C)O)c3)c2)c1 (configuration not stated)	none
